Cav32 inh – blocks human Cav3.2 T-type calcium channel; Cav3.2-expressing cells, Fluo-4 calcium fluorescence FDSS; stronger effect = lower value; B-score at 10 µM; 100,000 compounds, 4% hits; AID 449739;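 active = single-dose well whose peak fluorescence ratio is a statistical outlier from its plate by either plate-standardised score or position-corrected B-score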
CYP2C19 inh – human CYP2C19 inhibition | CYP2C19 Supersomes, luciferin-H EGE luminescence, 30 min | P33261 | AID 778 | 96,000 compounds, 21% hits | inhibition, % at 5 µM;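 active = CYP2C19 inhibition above a set limit at 5 µM in the primary screen, cut at about 50% in these data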;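 note: plate controls were negative control wells for no effect and 2.5 mM tranylcypromine positive control for full effect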
CYP2C9 activ – increases human cytochrome P450 2C9 activity; P11712; recombinant CYP2C9, luciferin-H conversion, luminescence; stronger effect = higher value; factor 1 = untreated enzyme, 0 = blocked; activation factor at 5 µM; 96,000 compounds, 1.4% hits; AID 1024;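 active = activation factor of 2 or more for CYP2C9 at a 5 µM dose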;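 note: 0 = sulfaphenazole-blocked wells and 1 = vehicle-only wells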
Target sequence (P11712 whole entry, looked up): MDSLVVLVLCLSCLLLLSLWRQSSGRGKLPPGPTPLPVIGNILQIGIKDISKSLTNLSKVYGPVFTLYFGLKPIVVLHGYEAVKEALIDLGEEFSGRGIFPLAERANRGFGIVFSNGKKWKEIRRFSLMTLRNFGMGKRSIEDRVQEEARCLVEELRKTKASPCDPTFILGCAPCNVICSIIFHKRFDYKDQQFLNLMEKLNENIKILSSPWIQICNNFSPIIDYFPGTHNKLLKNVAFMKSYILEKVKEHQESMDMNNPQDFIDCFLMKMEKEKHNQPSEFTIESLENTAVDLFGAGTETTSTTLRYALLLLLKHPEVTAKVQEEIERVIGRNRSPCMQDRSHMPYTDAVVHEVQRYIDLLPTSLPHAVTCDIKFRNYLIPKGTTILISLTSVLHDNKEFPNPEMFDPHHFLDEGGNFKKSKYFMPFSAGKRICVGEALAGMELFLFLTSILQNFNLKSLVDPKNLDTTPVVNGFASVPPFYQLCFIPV
CYP2C19 act – cytochrome P450 2C19 (human) activation | AID 1025 | 96,000 tested, under 10 active | activation factor at 5 µM | recombinant CYP2C19, luciferin-H EGE luminescence; stronger effect = higher value; 0 = fully inhibited enzyme, 1 = untreated enzyme;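 active = activation factor of at least 2 at 5 µM in the primary screen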;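 note: 0 = wells with 2.5 mM tranylcypromine and 1 = vehicle-only wells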
CYP2C9 inh – blocks human cytochrome P450 2C9; 96,000 compounds, 20% hits; P11712; CYP2C9 Supersomes, luciferin-H conversion, luminescence; inhibition, % at 5 µM;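 active = blocking of liver enzyme CYP2C9 beyond about 50% at 5 µM, limit read from the data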
The depositor's hits bear a star; . = no result given. Only some compounds are listed: those with a hit (about 27% of all), similar ones and a draw of the others.

SMILES	Cav32 inh	CYP2C19 inh	CYP2C9 activ	CYP2C19 act	CYP2C9 inh
CC(C)(C)CC(=O)NC(=S)Nc1ccccc1C(F)(F)F	-2.44	40.7	0.5	0.6	51.9*
CCOC(=O)c1c(/N=C/N(C)C)sc(C(=O)OC)c1C	0.996	77.8*	0.5	0.2	49.8
CN1C(C(=O)NCc2ccc(OC(F)(F)F)cc2)CC2Cn3c(nc4ccccc43)C21 (configuration not stated)	0.11	.	.	.	.
Cc1ccc(C(=O)COC(=O)CCC(=O)Nc2cccc(Cl)c2)cc1[N+](=O)[O-]	.	18.1	1	0.8	-2.6
CCC(C)NC(=O)c1ccc(CSc2nc3ccncc3n2Cc2ccc(F)cc2)cc1 (configuration not stated)	-0.0509	.	.	.	.
COc1ccc(C2N(S(=O)(=O)c3ccccc3)CCN2S(=O)(=O)c2ccc(C)cc2)cc1 (configuration not stated)	-2.32	85.7*	0.4	0.1	64.6*
Cn1c(N)c(C(=O)CNC2CCCCC2)c(=O)n(C)c1=O	1.28	.	.	.	.
Cc1c(NC(=O)c2cccc(NC(=O)c3ccco3)c2)cccc1C(=O)O	0.437	-2.5	1.2	1	-15.4
Cc1ccc(S(=O)(=O)Nc2nc(C)c(NC(=O)Nc3ccc(Cl)cc3Cl)s2)cc1	-3.23	4.3	0.4	1	61.0*
COc1ccc(Cl)cc1N1C(=O)C2CCCN2C1c1cccc(F)c1 (configuration not stated)	0.0175	53.6*	1.4	0.5	-37.0
Cc1ccc(-c2c(C)n([O-])c3c([n+]2=O)CCCCC3)o1	-0.183	19.1	1	0.8	0.5
CO/N=C(/CNC(=O)c1ccccc1Cl)c1ccc(Cl)cc1	.	90.9*	0.5	0.1	47.4
CC(=O)n1c2c(c3ccccc31)OC(N)=C(C#N)C2c1ccc(C(C)C)cc1 (configuration not stated)	0.00932	38.6	0.3	0.6	72.2*
COc1cc(OC)c(NC(=O)CCc2ccccc2)cc1Cl	-2.29	84.0*	1.5	0.2	-54.3
CCCCN1c2ccccc2N(CCCO)c2cc(C)nnc21	1.39	27.1	0.4	0.7	64.6*
Cc1ccc(-c2nc(C#N)c(NCc3ccco3)o2)cc1	-1.57	40.1	0.4	0.6	58.3*
Cc1ccc(OCCSc2ncnc3sc(C)c(C)c23)cc1C	.	11.3	1	0.9	4.3
Cc1cc(NC(=O)CCNS(=O)(=O)c2cc(Br)cnc2N)ccc1Br	-5*	29.5	0.6	0.7	40.7
COc1cc(Nc2nc3ccccc3n3nnnc23)cc(OC)c1OC	0.177	32.3	0.3	0.7	68.8*
COC(=O)C1=CN(c2cccc(C)c2)C=C(C(=O)OC)C1c1cc(OC)c(O)c([N+](=O)[O-])c1	-3.78	32.3	0.5	0.7	50.7*
COc1ccccc1OCc1nc2ccccc2[nH]1	0.456	73.7*	0.7	0.3	26.0
CCc1cccc(Nc2cc(C)nc3nc(C)nn23)c1	-0.515	.	.	.	.
CCC(=O)NCCc1nc2ccccc2n1Cc1ccccc1	0.913	.	.	.	.
CCCCc1cc(=O)oc2cc(OCC(=O)N(CC)CC)ccc12	0.746	16.7	0.8	0.8	18.7
CC(c1ccco1)N(C(=O)CSc1ccc(Br)cc1)c1ccccn1 (configuration not stated)	-4.54*	97.7*	0.1	0	89.8*
SMILES	Cav32 inh	CYP2C19 inh	CYP2C9 activ	CYP2C19 act	CYP2C9 inh
CCN(CC)S(=O)(=O)c1ccc(S(=O)(=O)Nc2cc3c(cc2C(C)=O)OCO3)cc1	0.307	51.5*	0	0.5	97.3*
CCOc1ccccc1N1CCN(S(=O)(=O)c2cccs2)CC1	-1.85	93.1*	0.1	0.1	90.7*
CCOC(=O)CN1N=C(/C=C/c2ccc(OC)cc2)CCC1=O	0.495	-4.5	1.1	1	-8.5
CCOC(=O)Cn1c2c(c(=N)c3c1CCC3)CCC2	-0.73	-2.6	1	1	-0.5
C=C(C)c1cccc(C(C)(C)NC(=O)N2CCOCC2)c1	0.61	55.9*	0.8	0.4	16.9
Cc1nc2sccn2c1-c1csc(NCc2ccccc2)n1	-2.37	89.6*	0.4	0.1	61.6*
CCOC(=O)c1c(NC(=O)c2ccc(Br)o2)sc(C)c1CC	0.892	38.8	0.7	0.6	33.1
Cc1cc(C)c(C#N)c(SCC(=O)NC(C)(C)C)n1	0.0794	39.7	0.8	0.6	18.9
CCOC(=O)c1ccoc1CSCc1ccc(C(=O)OC)o1	-0.998	29.8	0.3	0.7	71.8*
COc1ccc(-n2cnnc2SCC(=O)c2cc(C)n(Cc3cccs3)c2C)cc1	-5.42*	99.0*	0.2	0	76.5*
COCCOC(=O)C1=C(C)NC(=O)NC1c1cn(-c2ccccc2)nc1-c1cccs1 (configuration not stated)	-1.04	75.5*	0.3	0.2	70.3*
CCCCCCSc1nc(O)c(C2OC(=O)c3c2ccc(OC)c3OC)c(=O)n1CC (configuration not stated)	-0.0359	-5.9	0.8	1.1	24.5
COc1cccc(S(=O)(=O)NCc2ccc3c(c2)OCO3)c1	0.282	100.3*	0.1	0	91.4*
O=C(NCCc1ccc(Cl)cc1)C1CCN(S(=O)(=O)N2CCCC2)CC1	.	13.7	0.6	0.9	43.0
CC(C)(C)n1nnnc1C(c1ccccc1)N1CCc2ccccc2C1 (configuration not stated)	-2.14	53.7*	0.6	0.5	36.5
CC(C)C1Oc2ccccc2N(CC(=O)NCCCN2C(C)CCCC2C)C1=O (configuration not stated)	-1.04	-2.8	1	1	-2.4
O=C1Cc2ccccc2C(=O)N1Cc1ccccc1	0.694	84.6*	0.7	0.2	26.1
Cn1c(C(=O)N2CCCC(C(=O)NCCCSC3CCCCC3)C2)cc2sccc21 (configuration not stated)	.	47.3	0.2	0.5	81.6*
O=C1c2ccccc2NC(c2cccc(Cl)c2)N1N=C1CCCCCC1 (configuration not stated)	-3.88*	29.0	0.9	0.7	7.4
COc1ccc(O)c(-c2cc(-c3cccc(Br)c3)n[nH]2)c1	.	5.4	0.4	0.9	61.4*
O=C1C2(CCC13COC(c1ccc(O)cc1)OC3)COC(c1ccc(O)cc1)OC2 (configuration not stated)	1.73	-8.7	1	1.1	-4.0
Cc1nc2sc(C(c3ccco3)N3CCC(Cc4ccccc4)CC3)c(O)n2n1 (configuration not stated)	-1.84	.	.	.	.
O=C1CCCc2c1nc(-c1ccco1)n2O	0.259	14.7	0.8	0.9	15.6
CCc1ccc(N/C(SCc2cccc(F)c2)=C(/C#N)C(=O)NCc2ccco2)cc1	-3.56*	54.7*	0.3	0.5	68.2*
O=c1c2ccccc2ncn1-c1ccc(Cl)c(Cl)c1	0.526	.	.	.	.
CCOC(=O)c1ccc(Oc2cc(C)nc(SC)n2)cc1	-1.37	15.3	0.9	0.8	9.1
CCOc1cc(/C=N/n2cnnc2)ccc1OCC(=O)Nc1ccccc1OC	0.0477	54.1*	0.3	0.5	69.7*
O=C(Nc1ccc(S(=O)(=O)N2CCOCC2)cc1)c1ccc(CN2CCc3ccccc3C2)cc1	-0.703	23.1	0.4	0.8	55.1*

Source: PubChem
